A selection: hits, their analogues and other compounds. The true share with any hit is near 2.3%.
uPA generation: inhibitors of cell surface uPA generation. cell surface uPA generation assay, qHTS. Potency, µM (highest dose often 38.3 µM), most hits filed as inhibitors. 0.31% of 330,000 active; active = well fitted inhibition curve with a large enough effect; inconclusive = small, poorly fitted or top-dose-only effect; inactive = no such curve, though single readings can be large or run the other way; tested in mouse RAW 264.7 cells; also: nearly all actives have a fitted effect of over 55% in size
Abeta yeast res: compounds reversing amyloid beta toxicity in yeast | yeast expressing A-beta42, growth rescue, OD600, 48 h; response scale: 0% DMSO, 100% iron-clioquinol control | Potency, µM (highest dose often 46.1 µM), most hits filed as activators | 0.063% of 410,000 active | AID 1347071; also: nearly all actives have a fitted effect of over 55% in size
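Yeast A-beta toxicity model in growth medium with pinned compounds, 48 h at 30 C; growth read as absorbance at 600 nm. Normalized to FeCl3/clioquinol equimolar mix (positive) and DMSO (negative).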
aSyn rescue: inhibitors of alpha-synuclein toxicity in yeast | Yeast expressing alpha-synuclein, growth rescue, BacTiter-Glo, 24 h | Potency, µM (doses to about 46.1 µM), most hits filed as activators | 0.14% of 370,000 active | AID 652106; also: nearly all actives have a fitted effect of over 65% in size
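Galactose-induced alpha-syn yeast (OD600=0.02, raffinose-pregrown) + pinned cpd, 24 hr, 30 deg C; growth by BacTiter-Glo luminescence. Growth restoration scores as activation.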
Chronic BCR inh: chronic active BCR signaling inhibition. Potency, µM (series often up to 46.1 µM), hits mostly inhibitors. 0.05% of 340,000 active. AID 493014. ABC-DLBCL IkBa-CBG/CBR reporter, luminescence ratio, 4 h; active = well fitted inhibition curve with a large enough effect in the signal ratio, with a control signal flat, not every such curve was filed as active; inconclusive = small, poorly fitted or top-dose-only effect, or effect the other way, or a change in a side signal; the % refers to the signal ratio
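TMD8 ABC-DLBCL cells carrying doxycycline-inducible green luciferase fused to IkappaBalpha plus unfused red luciferase were exposed to compounds (up to 46 uM) for 4 hrs at 37C. Activity came from the overlap-corrected green/red luminescence ratio.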
FUS yeast rescue: rescues growth of FUS-expressing yeast; Potency, µM (highest dose often 76.6 µM), usual class: activators; 0.24% of 390,000 active; S. cerevisiae FUS-expressing, growth rescue, OD600, 24 h; also: nearly all actives have a fitted effect of over 55% in size
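Yeast expressing FUS under galactose induction, OD 0.005 in 2% galactose medium; compounds in a dilution series, 24 h at 30C. Growth rescue by absorbance at 600 nm; CP55940 positive control, DMSO negative.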
TDP-43 yeast inh: rescues yeast growth from TDP-43 toxicity; TDP-43 expressing yeast growth rescue, BacTiter-Glo, 24 h; Potency, µM (top dose mostly 46.1 µM), hits mostly activators; 1.8% of 410,000 active; AID 652104; also: nearly all actives have a fitted effect of over 50% in size
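Cell-based yeast growth screen: TDP-43 expression induced in galactose, inoculum OD600=0.02 after raffinose pregrowth to mid-log. Read-out BacTiter-Glo luminescence at 24 hr, 30 deg C; inhibition of toxicity seen as signal increase.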
Numbers stand for hits; 0 = inactive; ? = inconclusive; - = no result given; [ ] = another dose, or the depositor's remark. Unless noted, calls follow the shape of the dose curve; as a rule, active = well fitted curve in the direction sought with a large enough effect; inconclusive = small, poorly fitted or top-dose-only effect, or another doubt; inactive = no such curve, though single readings can be large; an effect the other way counts as inactive or inconclusive.

SMILES	uPA generation	Abeta yeast res	aSyn rescue	Chronic BCR inh	FUS yeast rescue	TDP-43 yeast inh
CCC(=O)N1N=C(c2cccs2)CC1c1ccc(OC)cc1 (stereo unspecified)	0	0	0	0	0	?
O=C(c1ccccc1F)N1CCN(S(=O)(=O)c2ccc3ccccc3c2)CC1	0	0	0	0	0	35.5µM
Cc1cc(=O)n(CC(=O)N2CCN(c3ccccc3F)CC2)c2c1c(C)nn2C	-	0	-	-	0	?
Cc1ccc(S(=O)(=O)Nc2ccccc2CNc2ccc(Br)cn2)cc1	0	0	0	0	-	20µM
O=C(Nc1cccc(S(=O)(=O)NC2=NCCCCC2)c1)c1cc(-c2ccco2)nc2ccccc12	0	0	0	0	0	0
Cn1c(=S)c2[nH]c(SCCN3CCCC3)nc2n(C)c1=O	0	0	0	11µM	0	0
O=[N+]([O-])/C=C/c1cn(Cc2ccc(F)cc2)c2ccccc12	-	0	0	?	0	12.6µM
COc1ccccc1CNc1ncnc2sccc12	0	0	0	?	0	0
N#Cc1ccc(C(=O)N2CCC3CC2c2cc(-c4ccccc4)ccc23)cc1 (stereo unspecified)	0	0	0	-	0	0
COc1ccc(C(CNC(=O)C(C)(C)Oc2ccc(Cl)cc2)N2CCCC2)cc1 (stereo unspecified)	?	0	0	0	0	0
COc1ccc(CNC(=O)CCSCc2ccccc2C)cc1	0	0	0	0	0	7.08µM
C/C(=N\NC(=S)NCc1ccccc1)c1ccco1	0	11.2µM	0	0	0	?
COc1cccc(CNc2ccc([N+](=O)[O-])cc2Cl)c1O	0	0	0	0	0	14µM
Cn1c(NCC2CCCCC2)nc2cc(-c3ccsc3)sc2c1=O	-	0	0	-	0	20µM
COc1ccc(C)cc1NC(=O)CSc1nnc(COc2ccc(C)cc2)n1Cc1ccco1	0	0	0	0	0	16µM
Cc1ccc(S(=O)(=O)CCC(=O)OCc2ccc(Cl)cc2)cc1	0	0	0	0	-	25µM
CCc1nc2c(OCc3ccccc3)cccn2c1N(C)C(=O)COc1ccccc1	-	0	0	-	0	0
Cc1ccccc1-c1cc(-c2ccccc2O)n[nH]1	0	0	0	?	0	11.2µM
CC(C)c1ccc(NC(=O)CS(=O)(=O)c2cccc3nsnc23)cc1	-	0	?	-	0	25µM
COc1ccccc1C(=O)n1nc(-c2ccccc2)nc1NCc1ccco1	0	0	0	?	0	0
CCCCSCc1cc(C(=O)O)oc1C(C)(C)C	0	0	0	?	0	0
COc1ccc(CC(=O)Nc2cccc(SC)c2)cc1	0	0	0	0	-	13µM
COc1cccc(C2Nc3ccccc3C(=O)N2Cc2ccccc2)c1 (stereo unspecified)	0	0	0	-	0	0
CCOC(=O)Nc1nc(-c2ccc(Cl)cc2Cl)cs1	0	0	0	?	-	11µM
O=C(c1ccc(-n2cccn2)cc1)N1CCc2c([nH]c3ccccc23)C1c1ccccn1 (stereo unspecified)	0	?	?	?	?	?
SMILES	uPA generation	Abeta yeast res	aSyn rescue	Chronic BCR inh	FUS yeast rescue	TDP-43 yeast inh
O=C(CC1CC2CCC1C2)N1CCN(S(=O)(=O)c2ccccc2C(F)(F)F)CC1 (stereo unspecified)	0	0	0[1.84 µM]	0	?	22µM
Cc1ccc(C)c(CN2C(=O)c3ccccc3S(=O)(=O)c3ccc(C(=O)N4CCOCC4)cc32)c1	-	0	-	-	28µM	0
COc1ccc(C2C(C#N)=C(N)N(c3cccnc3)C3=C2C(=O)CCC3)cc1Cn1cc([N+](=O)[O-])cn1 (stereo unspecified)	0	0	0	0	?	0
O=C(Nc1ccc2snnc2c1)N1CCOCC1	0	0	0	0	0	0
Cc1cccc(-c2nc(C)c(CCNC(=O)C(=O)Nc3c(C)cc(C)cc3C)s2)c1	-	0	0	-	0	0
CC(C)C[C@H]1COCCS(=O)(=O)N1Cc1cccc(Cl)c1	0	0	0	-	0	?
C#CCOCCOCCOCCNc1nc(N2CCN(C(=O)CCCCCCCCCCNC(=O)[C@H]([C@@H](C)CC)n3cc(CCCCCN)nn3)CC2)nc(N2CCN(C(=O)CCCCCCCCCCNC(=O)[C@H](CCCCN)n3cc(CCCC(=O)O)nn3)CC2)n1	0	0	0	?	?	0
Cc1[nH]nc2c1-c1nc3ccccc3nc1C(C)(C)C2	0	0	0	?	0	22µM
COc1ccc(NCc2cc3cc4c(cc3n(CC(=O)Nc3ccc(C)cc3)c2=O)OCO4)cc1	-	0	0	-	14.1µM	0
Cc1ccc(SCc2nc(N)nc(Nc3ccccc3C)n2)c(C)c1	0	?	0	0	0	?
COc1ccc(C(O)c2nc(-c3ccc(F)cc3OC)cs2)cc1 (stereo unspecified)	-	?	0	-	0	22µM
COc1ccc(CNC(=O)CCCN2C(=O)CSc3c2c(C)nn3-c2ccccc2)cc1	-	0	-	-	0	22µM
C/C(=N\Nc1ccc([N+](=O)[O-])cc1)c1cccc(N)c1	0	0	0	?	0	14.1µM
COc1ccc(C2CN=NC23CCCc2ccccc2C3=O)cc1 (stereo unspecified)	0	0	0	?	0	?
COc1ccc(OC)c(C(=O)CSc2nnc(Cc3cccs3)n2C)c1	0	0	0	?	0	0
COc1cc(NC(=O)CSCc2cnn(-c3ccccc3)c2-n2cccc2)cc(OC)c1	0	0	0	0	0	0
Cn1nc(C(F)(F)F)c(C(=O)Nc2ccc(C(F)(F)F)cc2)c1Cl	0	0	0	0	0	20µM
Cn1ncc(Br)c1C(=O)N1CCc2ccccc21	0	0	0	0	-	?
O=C(/C=C/c1ccccc1)Nc1sc2c(c1C(=O)O)CCC2	0	0	0	?	0	0
Cn1c(=O)c2c(nc(Oc3cccc(Br)c3)n2C)n(C)c1=O	0	?	0	0	0	13µM
COc1cccc2c(=O)c3c(cnn3C)n(C)c12	0	?	25.1µM	0	0	?
Cc1cscc1-c1ccc(C(=O)Nc2c(C)cccc2C)o1	-	0	0	-	0	14.1µM
O=c1oc(CCCO)cc2ccc(C#Cc3ccsc3)cc12	?	0	0	?	0	0
Cc1ccc(SCc2nc(N)nc(Nc3ccccc3C)n2)cc1C	0	0	0	?	?	17.8µM
NC(=O)c1sc2nc3c(c(-c4ccco4)c2c1N)CCC3	0	0	10µM	?	0	0
Cc1noc(NS(=O)(=O)c2ccc(NC(=O)c3cc(=O)c4ccccc4o3)cc2)c1C	0	0	0	0	0	0
CCOc1ccc(NC(=O)CSCc2cnn(-c3ccccc3)c2-n2cccc2)cc1	0	0	0	0	0	20µM
O=C(NCc1ccccc1)C1CCC(CNc2c(N3CCCCC3)c(=O)c2=O)CC1 (stereo unspecified)	0	0	0	?	0	0
COc1cccc(-c2cc3nc(-c4ccco4)cc(N4CCN(C(C)=O)CC4)n3n2)c1	-	-	-	-	0	-
COC1=CC(=O)OC12CCCCC2	0	0	0	0	0	0

Bioassay records deposited in PubChem BioAssay by National Center for Advancing Translational Sciences (NCATS).
